According to PubChem BioAssay:

What was measured:
[1] = test system: Human papillomavirus type 1a protein E7 (residues 44-93); assay: small molecules binding HPV E7 44-93 – biochemical, small-molecule microarray, residues 44-93, 635 nm fluorescence, primary screen (AID 1108); conditions: fluorescence 635 nm, higher = more signal;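 also: E7 fragment applied at 1 µg/mL in TBST for 1 h at 4 C; score combines spot fluorescence with its signal to noise ratio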
[2] = hepatitis C replication reporter changes, two-sided – Huh7 cells, luciferase reporter, HCV replication inhibitor project, primary screen (AID 1109); conditions: Huh7 HCV replicon luciferase reporter, 48 h; higher = more signal;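 also: huh7 hepatoma cells harbouring a luciferase neomycin HCV replicon reporter; luciferase luminescence as measure of HCV replicon replication; test concentration not given here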
[3] = target: Left-right determination factor 2 (Homo sapiens) (UniProt O00292); assay: small molecules binding LEFTY2 protein – biochemical, small-molecule microarray, 635 nm fluorescence scan, primary screen (AID 1110); conditions: higher = more signal
Sequence of Left-right determination factor 2 (Homo sapiens) (O00292 whole entry, looked up): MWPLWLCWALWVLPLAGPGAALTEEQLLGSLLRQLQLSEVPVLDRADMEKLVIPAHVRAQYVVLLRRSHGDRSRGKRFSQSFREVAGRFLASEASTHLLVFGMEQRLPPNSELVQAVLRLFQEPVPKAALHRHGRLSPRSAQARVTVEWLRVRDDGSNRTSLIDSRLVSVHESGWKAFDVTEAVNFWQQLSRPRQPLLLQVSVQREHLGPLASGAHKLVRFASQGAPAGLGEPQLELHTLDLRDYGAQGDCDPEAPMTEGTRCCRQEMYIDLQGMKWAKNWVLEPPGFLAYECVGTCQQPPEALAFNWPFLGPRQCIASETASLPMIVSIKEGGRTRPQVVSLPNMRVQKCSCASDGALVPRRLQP

[4] = target: Calmodulin-1 (Homo sapiens) (UniProt P0DP23); assay: small molecules binding calmodulin-1 with EGTA – biochemical, small-molecule microarray, Cy5-labelled CALM1, profiling panel (AID 1111); conditions: Cy5-CALM1 binding fluorescence, higher = more signal;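 also: labelled calmodulin applied in Tris saline Tween buffer holding calcium plus EGTA and DTT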
[5] = target: Calmodulin-1 (Homo sapiens) (UniProt P0DP23); assay: small molecules binding Ca-loaded calmodulin-1 – biochemical, small-molecule microarray, Cy5-labelled CALM1, plus calcium, artefact control for SMM control-protein annotation, profiling panel (AID 1112); conditions: Cy5-CALM1 binding fluorescence, higher = more signal;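 also: score merges spot fluorescence with signal to noise from triplicate slides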
[6] = probe aWnt5a binding to arrayed compounds – biochemical, biotinylated probe, 635/667 nm fluorescence, primary screen (AID 1113); conditions: small-molecule microarray, higher = more signal;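 also: score merges 667 nm fluorescence intensity with signal-to-noise per printed feature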
[7] = probe aShh binding to arrayed compounds – biochemical, biotinylated probe, 635/667 nm fluorescence, primary screen (AID 1114); conditions: small-molecule microarray, higher = more signal;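 also: probe is biotin-labelled aShh protein from a stem cell growth factor screen; measures binding of labelled protein to compounds printed on the slide; score merges feature fluorescence at 667 nm with signal-to-noise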
[8] = probe aNog binding to arrayed compounds – biochemical, biotinylated probe, 635/667 nm fluorescence, primary screen (AID 1115); conditions: small-molecule microarray, higher = more signal;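 also: probe is biotinylated aNog protein used at 0.15 µg/mL for 1 h at 4 C; z-score combines 667 nm fluorescence of each spot with its signal to noise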
[9] = target: Torsin-1A-interacting protein 1 (Homo sapiens) (UniProt Q5JTV8); assay: compound microarray binding of lysate hLAP1 – cell lysate, small-molecule microarray, COS7 lysate, 635/667 nm fluorescence, primary screen (AID 1116); conditions: 635 nm fluorescence, higher = more signal
Sequence of Torsin-1A-interacting protein 1 (Homo sapiens) (Q5JTV8 whole entry, looked up): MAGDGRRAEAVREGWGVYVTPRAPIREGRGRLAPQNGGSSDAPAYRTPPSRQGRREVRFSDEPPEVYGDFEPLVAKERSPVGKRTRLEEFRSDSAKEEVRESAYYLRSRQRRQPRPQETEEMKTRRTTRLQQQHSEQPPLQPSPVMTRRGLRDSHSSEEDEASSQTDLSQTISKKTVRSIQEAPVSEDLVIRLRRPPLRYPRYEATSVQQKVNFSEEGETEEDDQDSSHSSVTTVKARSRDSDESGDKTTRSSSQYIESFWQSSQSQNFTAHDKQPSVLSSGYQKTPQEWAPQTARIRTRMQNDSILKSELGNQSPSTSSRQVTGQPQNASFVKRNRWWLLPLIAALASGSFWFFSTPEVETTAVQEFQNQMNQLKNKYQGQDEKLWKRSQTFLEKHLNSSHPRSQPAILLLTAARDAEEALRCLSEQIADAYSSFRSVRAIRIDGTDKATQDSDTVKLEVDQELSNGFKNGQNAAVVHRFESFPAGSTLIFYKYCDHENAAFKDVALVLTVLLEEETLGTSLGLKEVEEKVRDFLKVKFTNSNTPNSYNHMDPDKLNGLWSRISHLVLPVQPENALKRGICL

[10] = target: Alpha-bungarotoxin (Bungarus multicinctus) (UniProt P60615); assay: compounds binding labelled alpha-BTX control protein – biochemical, small-molecule microarray, Alexa647 label, 635/667 nm fluorescence, artefact control for SMM control protein annotation, profiling panel (AID 1117); conditions: alpha-BTX-A647 binding fluorescence, higher = more signal
Sequence of Alpha-bungarotoxin (Bungarus multicinctus) (P60615 whole entry, looked up): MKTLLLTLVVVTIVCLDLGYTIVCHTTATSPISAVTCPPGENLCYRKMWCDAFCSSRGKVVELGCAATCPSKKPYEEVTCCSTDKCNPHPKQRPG

SMILES	composite z-score [1]	z-score [2]	composite z-score [3]	composite z-score [4]	composite z-score [5]	composite z-score [6]	composite z-score [7]	composite z-score [8]	composite z-score [9]	composite z-score [10]
O=C1O[C@@H](c2ccccc2)[C@@H](c2ccccc2)N2[C@@H](c3ccc(OCCO)cc3)[C@]3(C(=O)Nc4ccc(C#CCCO)cc43)[C@@H](C(=O)Nc3nc4ccccc4s3)[C@H]12	1.36	-1.36	0.364	0.84	0.338	0.0219	0.0639	-0.353	0.82	0.626
CCCC=C(CCC)[C@@H](NC(=O)c1ccco1)c1ccc(C(=O)OC)cc1	1.43	-2.72	0.177	1.37	1.27	0.117	0.202	1.69	1.02	1.38
CCOC(=O)C1=CC[C@@H](c2ccccc2)N(S(=O)(=O)C[Si](C)(C)C)[C@H]1c1ccccc1	1.38	-0.61	0.618	1.36	0.391	0.105	-0.2	0.509	1.02	1.02
C=C(CCCC)/C(=C/C[C@H](OC(C)=O)c1cccc(OCCO)c1)c1cc(C(=O)OC)ccc1OC	-0.323	-1.95	-0.277	-0.343	-1.12	-0.0721	0.0062	0.257	0.455	-0.0712
O=C1OCCC=C[C@H]2OC34C=CCN(CCN5CCOCC5)C(=O)[C@H]3N(CCCO)C(=O)[C@@H]4C12 (stereo not given in full)	-0.211	-1.03	-0.861	-0.572	-1.17	-0.228	-0.144	-0.318	-0.79	-0.386
COCCOC(=O)N1C(=O)[C@@]2(c3cc(C#CCCO)ccc31)[C@H](c1ccccc1OCCO)N1[C@H](c3ccccc3)[C@H](c3ccccc3)OC(=O)[C@H]1[C@@H]2C(=O)N1CCc2cc(OC)c(OC)cc2C1	1.42	-1.36	0.507	1.07	0.0615	-0.0882	-0.0119	-0.0331	1.52	1.49
CCOC(=O)C1=CCC(c2cc3ccccc3[nH]2)N(S(=O)(=O)c2ccccc2[N+](=O)[O-])C1 (stereo not given)	0.833	-1.86	-0.335	-0.115	-0.472	0.0839	0.0121	-0.142	0.161	1.97
C=C(/C(=C/C[C@H](OC(=O)c1ccncc1)c1ccccc1OCCO)c1cc(C(=O)OC)ccc1OC)C(C)C	1.03	-2.96	0.255	-0.23	-0.587	0.132	0.0639	-0.194	0.0538	1.42
COCC(=C=CC[C@@H](O)c1ccc(OCCO)cc1)C[C@@H](O)COCc1ccccc1	1.39	-1.08	1	0.0268	0.473	0.0559	0.0611	0.629	0.319	0.0353
COC(=O)C1=CC(CCCO)=CC(C2CC2)N(Cc2cccc(OC(F)(F)F)c2)C=C1C(=O)OC (stereo not given)	1.43	-1.46	-0.724	0.302	0.364	0.0077	-0.0035	0.374	-0.302	0.0939
C=CC[C@]1(C(=O)NCc2ccccc2)COC(c2ccc(OCCCO)cc2)=N1	-0.298	-1.65	-1	0.388	-0.733	0.0293	0.0982	0.54	3.03	3.83
COC(=O)[C@@]1(Cc2ccc(F)cc2)[C@H]2c3cc(C(=O)N(C)C)n(CCN4CCOCC4)c3C[C@H]2CN1C(=O)c1ccccc1	0.357	0.349	0.134	0.639	-0.125	0.974	0.275	0.932	0.868	0.0194
COCCOC(=O)N1C(=O)[C@@]2(c3cc(C#CC4=CCCCC4)ccc31)[C@H](C(=O)N1CCc3cc(OC)c(OC)cc3C1)[C@H]1C(=O)O[C@H](c3ccccc3)[C@H](c3ccccc3)N1[C@@H]2c1ccc(O)cc1	1.42	-0.934	0.761	1.74	0.673	0.18	0.482	0.707	1.34	0.967
CC1(C)OC[C@@]23C=C(Br)[C@@H](C[C@H]12)[C@@]1(CO1)C3=O	0.223	-1.33	0.841	0.0619	-0.866	0.0937	-0.0769	-0.132	0.0611	0.179
C=CCNC(=O)[C@H]1[C@@H]2C(=O)O[C@@H](c3ccccc3)[C@@H](c3ccccc3)N2[C@@H](c2ccccc2OCCO)[C@]12C(=O)N(C(=O)OCCOC)c1ccccc12	1.11	-3.16	0.142	0.336	0.287	-0.124	0.0684	0.86	1.13	1.53
CCC[C@@H]1[C@@H](Sc2ccccc2)[C@@H](C(=O)O)[C@H](c2ccc(C)cc2)N1S(=O)(=O)c1ccc(C)cc1	1.47	-1.57	0.241	1.87	0.859	0.108	-0.0866	-0.0987	0.425	1.41
COCCCNC(=O)[C@@H]1c2ccccc2C(=O)N(Cc2cc(C(F)(F)F)cc(C(F)(F)F)c2)[C@H]1c1ccc(CO)cc1	0.0861	-0.293	-0.323	0.0808	0.232	-0.105	0.0091	0.896	0.208	-0.543
